High-throughput results from PubChem BioAssay.
TDP1 cell CPT = growth inhibition of DT40 Tdp1-/-;hTDP1 cells with camptothecin (screen for TDP1 inhibitors); chicken DT40 Tdp1-/-;hTDP1 cells + 20 nM CPT, ATP luminescence, 48 h; Potency, µM (series often up to 46.2 µM), for inactives: at the top dose activity change, negative = growth inhibition, hits mostly inhibitors; 420,000 tested, 12% active; note: potency is the fitted concentration of half-maximal effect; % is set by controls: 0 for no effect and ±100 for the full control effect; nearly all actives have a fitted effect of over 55% in size
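Chicken DT40 Tdp1-/- cells stably complemented with human TDP1 were seeded at 400 cells/well in medium containing 20 nM camptothecin, exposed to pin-transferred compounds, and grown at 37 °C for at least 48 hr. Viability was read as ATP luminescence.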
DRD3 antagonist = blocks the human D3 dopamine receptor; P35462; D3R cells, DiscoveRx beta-arrestin luminescence, antagonist mode; stronger effect = lower value; max response, negative = inhibition, %; 360,000 tested, 2.5% active; in the data active = max response below about -50%; inconclusive = no clear call, values can overlap the other calls; note: % is set by controls: 0 for no effect and ±100 for the full control effect
Target sequence (P35462 whole entry, looked up): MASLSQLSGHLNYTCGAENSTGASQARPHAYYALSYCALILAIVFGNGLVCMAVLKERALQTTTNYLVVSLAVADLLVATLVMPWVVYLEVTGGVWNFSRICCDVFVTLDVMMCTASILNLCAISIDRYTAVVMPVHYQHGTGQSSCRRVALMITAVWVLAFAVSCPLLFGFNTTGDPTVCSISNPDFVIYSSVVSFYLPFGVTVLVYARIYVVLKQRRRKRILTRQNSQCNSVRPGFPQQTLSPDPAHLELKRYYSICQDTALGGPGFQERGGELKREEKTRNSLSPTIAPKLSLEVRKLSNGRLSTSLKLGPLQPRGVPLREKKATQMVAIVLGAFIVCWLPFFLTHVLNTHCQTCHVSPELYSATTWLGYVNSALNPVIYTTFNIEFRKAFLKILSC
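Cells expressing the human receptor were seeded at 1500 cells/well, incubated overnight at 37 degrees C in 5% CO2, then exposed to library compounds with dopamine controls for 90 minutes at 37 degrees C before luminescent detection.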
ClpP mod = qHTS Assay for Activators of ClpP; purified B. subtilis ClpP, FRET peptide cleavage, 20 min; 340,000 tested, 1.9% active; Potency, µM (top dose mostly 57.5 µM), for inactives: at the highest dose activity change, negative = active; active = well fitted falling curve with a large enough effect; inconclusive = small, poorly fitted or top-dose-only effect; inactive = no such curve, though single readings can be large or run the other way; note: potency is the fitted concentration of half-maximal effect; the source files actives as falling curves though it sought activators and does not explain the sign; nearly all actives have a fitted effect of over 65% in size
Target sequence (P80244 whole entry, looked up): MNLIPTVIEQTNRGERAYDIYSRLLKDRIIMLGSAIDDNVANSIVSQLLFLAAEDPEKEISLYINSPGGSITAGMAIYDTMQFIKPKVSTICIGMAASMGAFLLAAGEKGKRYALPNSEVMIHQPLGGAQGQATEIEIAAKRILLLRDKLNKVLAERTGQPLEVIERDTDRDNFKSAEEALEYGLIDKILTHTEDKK
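Purified B. subtilis ClpP, 10 microg/mL final in Tris/HCl pH8 with KCl, BSA, glycerol and Tween-20, cleaved an Abz/nitrotyrosine-quenched decapeptide. Fluorescence (ex 320, em 430) was read at 0 and 20 min at room temperature. Delta was normalized to 5.8 microM ADEP and DMSO/no-enzyme controls.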
DT40 TDP1 no CPT = qHTS for Inhibitors of human tyrosyl-DNA phosphodiesterase 1 (TDP1): qHTS in cells in absence of CPT. DT40 Tdp1-/- hTDP1 cells, no CPT, ATP luminescence, 48 h. 420,000 tested, 15% active. Potency, µM (top dose mostly 46.2 µM), inactives show at the top dose activity change, negative = growth inhibition, most hits filed as inhibitors. AID 686978, 2013; note: potency is the fitted concentration of half-maximal effect; % is set by controls: 0 for no effect and ±100 for the full control effect; nearly all actives have a fitted effect of over 55% in size
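Camptothecin absent (DMSO only). Human TDP1-complemented DT40 knockout cells, 400 cells/well, 37 °C for minimum 48 hr; ATP measured via CellTiter-Glo, 30 min dark incubation, luminescence.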
IL1B secr inh = inhibitors of inflammasome signaling (IL-1 beta secretion); AID 743279; 360,000 tested, 4.7% active; THP-1 LPS/ATP IL-1B secretion, AlphaLISA, 16 h; stronger effect = lower value; activity change, % at 57.5 µM; in the data active = activity change below about -50%; inconclusive = mostly about -30% to -49%; note: % is set by controls: 0 for no effect and ±100 for the full control effect
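THP-1 cells pretreated 1 hr with compounds (up to 57.5 uM final), then stimulated with LPS (250 ng/mL final) plus ATP (1.25 mM final); secreted IL-1B measured by AlphaLISA after 16 hr, decreased signal indicating inhibition.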
D3 ag = agonists of human D3 dopamine receptor | P35462 | D3R DiscoveRx beta-arrestin cells, luminescence, 90 min | max activation, % | 410,000 tested, 0.58% active | AID 652048; in the data active = max activation above about 30%; note: 0% is about no effect
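Agonist-mode cell screen: cells plated at 1500/well and incubated overnight at 37 °C, then exposed to library compounds for 90 min at 37 °C. Detection reagent was added for 30–60 min at room temperature, and luminescence was read.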
An asterisk follows results filed as active; ? = inconclusive; . = not tested or not shown. Only some compounds are listed: those with a hit (about 21% of all), similar ones and a draw of the others. Unless noted, calls come from the whole dose curve; as a rule, active = well fitted inhibition curve with a large enough effect; inconclusive = small, poorly fitted or top-dose-only effect; inactive = flat fitted curve, though single readings scatter.

SMILES	TDP1 cell CPT	DRD3 antagonist	ClpP mod	DT40 TDP1 no CPT	IL1B secr inh	D3 ag
CCC(=O)N1CCc2cc(S(=O)(=O)NC(C(=O)NCCc3ccccc3)C(C)C)ccc21 (stereo not drawn)	-20.8%	.	0.3%	?	.	-13.2
CC1CCc2nc(NC(=O)CCSc3ccccc3)sc2C1 (stereo not drawn)	-6.9%	?	-0.3%	-9.8%	-12.3	-5.0
CC(C)CC(NC(=O)C(NC(=O)C(Cc1ccc(OCc2ccccc2)cc1)NC(=O)OC(C)(C)C)C(C)C)C(N)=O (stereo not drawn)	?	-13.8	-1.1%	16.4µM*	21.5	-0.6
O=C(CCc1nc2ccccc2[nH]1)Nc1ccccc1	-11.4%	-4.0	3.6%	-22.0%	-14.8	-1.6
CCOC(=O)N1CCN(S(=O)(=O)N2CCCC(C(=O)NC(C)c3ccccc3)C2)CC1 (stereo not drawn)	-23.8%	-11.2	0.3%	-3.6%	2.3	2.3
COc1ccc(NC(=O)c2ccco2)cc1NC(=O)c1ccc(OC(C)C)cc1	?	.	-2.1%	20.6µM*	.	4.0
COc1cc(NC(=O)c2cc([N+](=O)[O-])ccc2NC(=O)CNC2CCCCC2)cc(OC)c1	20.6µM*	6.2	.	16.4µM*	15.2	-9.0
CCC(c1nnc(SCC(=O)N2CC(=O)Nc3ccccc32)n1Cc1ccccc1)N(C)C (stereo not drawn)	8.0%	0.0	-5.0%	3.4%	2.3	-4.4
NC(=O)c1ccc(-n2nnnc2SCc2ccccc2)cc1	-6.9%	13.8	0.8%	?	3.5	0.7
CCn1nccc1C(=O)Nc1nc2ccccc2n1CCN1CCCCC1	35.5µM*	-87.2*	-6.3%	?	?	-6.3
CCOC(=O)c1c(C)oc2nc(C)nc(NCc3cccc(OC)c3)c12	16.4µM*	.	-1.5%	?	.	14.4
CCc1sc(-c2cc3ccccc3oc2=O)nc1-c1ccc(C)cc1	9.0%	.	?	-19.1%	.	.
CCOC(=O)c1nnn(-c2nonc2-n2cccc2)c1-c1cccc([N+](=O)[O-])c1	-14.4%	-14.3	28.2µM*	?	-2.2	-5.1
COc1ccc(Br)cc1CNc1ccc(O)cc1	?	-66.4*	-7.9%	?	-94.6*	-2.5
COc1cc2c(cc1OC)-c1c(OC)c(OC)cc3ccnc(c13)C2=O	4.11µM*	5.2	0.7%	4.11µM*	?	1.2
Cc1ccc(Cc2nc3ccccc3nc2SCC(=O)N2CCCCC2C)cc1 (stereo not drawn)	14.6µM*	.	-10.5%	23.1µM*	.	3.3
COc1ccc(-c2[nH]ncc2-c2nc(C)cs2)c(O)c1	-3.9%	-0.4	.	-23.1%	-13.4	2.6
O=C(NCc1cccnc1)c1ccc(N2CCOCC2)c([N+](=O)[O-])c1	?	18.4	-0.9%	16.4µM*	46.8	1.6
COc1ccc(CC(=O)NC(C)CCc2ccccc2)cc1OC (stereo not drawn)	-17.8%	-17.0	-2.8%	?	0.9	-13.5
Cc1ccc(N(C(=O)CCCC(=O)Nc2ccccn2)C(C(=O)NC2CCCC2)c2ccc(O)cc2)cc1C (stereo not drawn)	?	?	.	?	-75.1*	-8.3
COc1ccc(CCNC(=O)c2ccccc2NC(=O)C2=C(C)OCCS2)c(OC)c1	20.6µM*	-8.2	-1.4%	10.3µM*	0.0	-2.4
Cn1nccc1-c1ccc(C(=O)Nc2cccc(NS(C)(=O)=O)c2)c2occc12	?	38.8	-10.8%	25.9µM*	-50.2*	3.8
COC(=O)c1ccc(NC(=O)CN(c2cccc(C(F)(F)F)c2)S(C)(=O)=O)cc1	23.1µM*	.	2.1%	4.61µM*	.	-11.7
COc1ccc(N(Cc2cc3ccccc3[nH]c2=O)S(=O)(=O)c2ccccc2)cc1	?	9.2	-4.9%	18.4µM*	0.0	-8.3
CCc1ccc(NC(=O)C(CC)n2c(=O)c(C(F)(F)F)nc3ccccc32)cc1 (stereo not drawn)	?	.	-5.5%	?	.	7.4
SMILES	TDP1 cell CPT	DRD3 antagonist	ClpP mod	DT40 TDP1 no CPT	IL1B secr inh	D3 ag
CC(=O)c1ccc(-c2ccc(C(=O)Nc3nc(-c4ccccn4)cs3)o2)cc1	2.91µM*	28.1	4.1%	3.66µM*	160.9	3.1
Cc1ccc(NC(=O)NCC2CCN(Cc3cccc(Cl)c3)CC2)c(Cl)c1	?	-26.9	0.9%	-29.7%	-51.4*	-14.9
COc1cc2oc3ccc(C#Cc4ccccn4)cc3c(=O)c2cc1OC	?	67.3	3.4%	23.1µM*	0.0	0.0
O=[N+]([O-])c1cc([N+](=O)[O-])c(N2CCOCC2)cc1NCc1ccccc1	8.2µM*	18.8	1.6%	18.4µM*	28.3	-7.3
O=C(/C=C/c1cccc(C(F)(F)F)c1)NNC(=O)c1ccncc1	-17.7%	-11.7	.	-6.7%	-18.4	-5.2
Cc1c(NC(=O)CN2CCN(C(c3ccccc3)c3ccccc3)CC2)c(=O)n(-c2ccccc2)n1C	7.4%	9.7	-0.4%	-2.4%	-3.4	0.7
CCNc1ncc2nc(-c3cccs3)c(=O)n(C)c2n1	7.3%	.	.	2.3%	.	.
CN(C)CCCNc1cc(C(C)(C)C)nc2c(-c3ccccc3)cnn12	?	0.0	.	16.4µM*	-98.0*	-14.6
Cc1snc(S(=O)(=O)/C(C#N)=N\Nc2ccccc2)c1C#N	-14.3%	-17.8	-10.8%	-29.6%	24.6	-1.3
C=CCn1cnc2c(c1=O)c1nc3ccccc3nc1n2/N=C/c1cc(OC)c(OC)c(OC)c1	4.11µM*	-21.4	-0.1%	3.26µM*	-4.9	-4.2
Cc1cccc(C)c1NC(=O)CC12CCCN1CCC2	?	.	.	-20.1%	.	2.3
CCOC(=O)c1c(C)oc2nc(C)nc(NCc3ccc(OC)cc3)c12	?	.	0.8%	?	.	10.6
CC1OC23CCCCC2C(C#N)(C(=N)O3)C1(C#N)C#N (stereo not drawn)	?	3.6	51.0%	?	?	6.1
